The AC50 is the concentration giving half of the maximal activity seen.

Structures are written as SMILES. Records with an inconclusive call do not appear. The source made the active and inactive calls. How the source made its calls: active means hit-call score of the fitted dose curve at least 0.9, where 1 is the maximum; inconclusive means response in the unintended direction; inactive means score below 0.9.

From PubChem BioAssay (EPA / NIEHS) come the findings set out here.

Chain of Estrogen receptor (Homo sapiens) (P03372 whole entry, looked up): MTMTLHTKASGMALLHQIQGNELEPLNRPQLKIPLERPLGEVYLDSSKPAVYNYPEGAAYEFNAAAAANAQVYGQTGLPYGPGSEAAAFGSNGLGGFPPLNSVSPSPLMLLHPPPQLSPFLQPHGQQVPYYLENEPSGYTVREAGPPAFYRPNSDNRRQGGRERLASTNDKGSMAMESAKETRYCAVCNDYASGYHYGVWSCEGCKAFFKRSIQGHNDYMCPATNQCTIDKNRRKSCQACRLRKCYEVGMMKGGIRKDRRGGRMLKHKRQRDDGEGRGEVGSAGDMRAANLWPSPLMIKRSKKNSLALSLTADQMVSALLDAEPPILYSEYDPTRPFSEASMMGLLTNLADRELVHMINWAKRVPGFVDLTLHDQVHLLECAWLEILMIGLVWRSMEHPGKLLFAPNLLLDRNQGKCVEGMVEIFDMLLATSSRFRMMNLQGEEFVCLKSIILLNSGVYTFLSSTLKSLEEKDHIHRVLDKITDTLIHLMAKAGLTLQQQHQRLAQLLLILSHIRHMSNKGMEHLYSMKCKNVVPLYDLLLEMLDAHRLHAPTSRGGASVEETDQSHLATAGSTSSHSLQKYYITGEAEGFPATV

This test addresses Estrogen receptor (Homo sapiens) (UniProt P03372). The experiment in a line: CCTE_Deisenroth_AIME_384WELL_LUC_Active: CCTE's 384-well Estrogen Receptor Transactivation Assay with AIME metabolic competence (ERTA luciferase; metabolism positive), Deisenroth Lab (AID 2284030). On the procedure:
CCTE_Deisenroth_AIME_384WELL (AIME metabolism assay) is a cell-based, single-readout assay that uses VM7Luc4E2, a human mammary gland/breast cell line, with measurements taken at 24 hour after chemical dosing in a 384-well plate.CCTE_Deisenroth_AIME_384WELL_LUC_Active is one of four assay components measured or calculated from the CCTE_Deisenroth_AIME_384WELL assay. It is designed to make measurements of luciferase induction, a form of inducible reporter, as detected with bioluminescence signals by luciferase-coupled ATP quantitation technology.CCTE_Deisenroth_AIME_384WELL_LUC_Active is a component of the CCTE_Deisenroth_AIME_384WELL assay that measures the effect of retroftting the VM7Luc ERTA assay with the Alginate Immobolization of Metabolic Enzymes (AIME) metabolism method. AIME is optimized to impart phase I hepatic metabolism using phenobarbital/beta-naphthoflavone induced hepatic S9 from male Sprague Dawley rats. Parent chemicals are incubated for 2 hours in the AIME assay prior to transfer to the VM7Luc ERTA assay plate. […] This endpoint evaluates reporter induction in metabolism positive mode. Using a type of inducible reporter in VM7Luc cells, gain-of-signal activity can be used to understand changes in the reporter gene as they relate to xenobiotic metabolism and the gene ESR1. This assay endpoint, CCTE_Deisenroth_AIME_384WELL_LUC_Active, was analyzed in the positive analysis fitting direction relative to 17beta-estradiol as the positive control in the ERTA assay. To generalize the intended target to other relatable targets, this assay endpoint is annotated to the nuclear receptor intended target family, where the subfamily is steroidal.
The AIME procedure consists of a preparative "pre-stamping" step using a barium chloride/poly-L-lysine (PLL) solution followed by "stamping" the lid in alginate-hepatic S9 (metabolism positive) or alginate-water (metabolism negative) to form microspheres. Once stamping is completed, the AIME lids are placed in duplicate microplates (metabolism positive or negative) containing chemical solutions and incubated for two hours to facilitate metabolic reactions. The conditioned medium, containing parent chemical or metabolites, is then transferred to the cell-based VM7Luc Estrogen Receptor Transactivation Assay (ERTA) for 24 hours. A typical experimental design tests a 10-point concentration series (0.002 - 200 uM) for 8 compounds (96-well format)1 or 32 compounds (384-well format)2 in single technical replicate. AIME assay controls include trans-stilbene (bioactivated control) and ethylparaben (bioinactivated control). ERTA assay plate controls include 17-beta estradiol (positive control) and DMSO (solvent control). Experiments typically comprise a minimum of four experimental replicates (n=4).
As for `COP(N)(=O)SC` (stereo unspecified), the compound was called inactive.
Regarding `CC1=C(C(=O)Nc2ccccc2)SCCO1`, the result was inactive.
For `COc1cnc(OC)n2nc(NS(=O)(=O)c3c(OCC(F)F)cccc3C(F)(F)F)nc12`, the AC50 was 21.2 µM (active).
With `C=CC1(C)OC(=O)N(c2cc(Cl)cc(Cl)c2)C1=O` (stereo unspecified), the call was inactive.
On to `CCON=C(CC)C1=C(O)CC(c2c(C)cc(C)cc2C)CC1=O` (stereo unspecified), for which the compound was called inactive.
Turning to `Cc1c(F)c(F)c(COC(=O)C2C(/C=C(\Cl)C(F)(F)F)C2(C)C)c(F)c1F` (stereo unspecified), the call was inactive.
On the same count and under the same terms, the value for `CC(Oc1ccc(Cl)cc1Cl)C(=O)O` (stereo unspecified) was “inactive”.
For the compound `Oc1ccccc1-c1ccccc1`, the AC50 is 57.9 µM (active).
For `O=C(O)COc1nc(Cl)c(Cl)cc1Cl`, the compound was called inactive.
The same measure, in the same setting: the value for `O=C(O)c1nc(Cl)ccc1Cl` was “inactive”.
Regarding `COC(=O)N(OC)c1ccccc1COc1ccn(-c2ccc(Cl)cc2)n1`, the call was inactive.
